Compound activity: PubChem, The Scripps Research Institute Molecular Screening Center
Sampled rows, rich in hits. Any-hit rate of the full collection: about 4.1%.
DAX1 inh-1: DAX1 (NR0B1) inhibitors, primary screen, cell-based, HEK293, Gal4-DAX1, luciferase luminescence; 340,000 compounds, 0.99% hits; inhibition, % at 6.75 µM; AID 504766, 2011; Nuclear receptor subfamily 0 group B member 1 (Homo sapiens), P51843; HEK293 Gal4-DAX1 luciferase reporter;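 active = inhibition above the mean over all tested compounds plus 3 SD, cut at about 4.2% in these data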;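 also: 0% = DAX1-transfected cells with DMSO and 100% = empty-vector control cells with DMSO; inhibition shows as a rise in luminescence from relieved DAX1 repression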
Target sequence (P51843 207-470 limits assumed): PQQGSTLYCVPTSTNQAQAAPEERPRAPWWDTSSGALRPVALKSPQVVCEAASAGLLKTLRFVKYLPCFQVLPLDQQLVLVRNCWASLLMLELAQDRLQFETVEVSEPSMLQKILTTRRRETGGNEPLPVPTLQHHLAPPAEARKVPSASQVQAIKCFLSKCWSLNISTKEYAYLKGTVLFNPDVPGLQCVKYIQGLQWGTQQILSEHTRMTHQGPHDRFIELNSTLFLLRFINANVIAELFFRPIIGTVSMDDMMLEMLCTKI
DAX1 inh-2: DAX1 (NR0B1) inhibitors on StAR promoter, primary screen, cell-based, luminescence, SF-1 (NR5A1), full-length DAX-1; HEK293T StAR-luciferase reporter, SF-1/DAX-1 repression relief; AID 652010, 2013; inhibition, % at 6.8 µM; 370,000 compounds, 1.1% hits;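 active = inhibition above the mean over all tested compounds plus 3 SD, cut at about 3.6% in these data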;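 also: 0% = DAX-1 cells with DMSO and 100% = cells lacking DAX-1 with DMSO; higher inhibition means more luminescence from relief of DAX-1 repression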
ssDAF-12 act: S. stercoralis DAF-12 nuclear receptor activators, primary screen, cell-based, luminescence, HEK293, GRIP1 co-expression, lit1-tk-luc. Nuclear hormone receptor DAF-12 (Strongyloides stercoralis). HEK293 ssDAF-12/GRIP1 lit1-tk-luc reporter; % of 3 µM dafachronic acid response. activation, % at 6.8 µM. 370,000 compounds, 1% hits. AID 652126, 2013;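 active = activation above the mean over all tested compounds plus 3 SD, cut at about 0.9% in these data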;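 also: 0% = DMSO-only wells and 100% = 3 µM delta7-dafachronic acid wells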
hgDAF12 agonist: H. glycines DAF-12 receptor agonists, primary screen, cell-based, luminescence, HEK293, GAL4 fusion, UAS-luciferase | Nuclear hormone receptor DAF-12 (Heterodera glycines), GAL4 fusion | HEK293 GAL4-hgDAF12 UAS-luciferase reporter, agonist luminescence; normalized to butyrate control | activation, % at 6.8 µM | 370,000 compounds, 1.8% hits | AID 687014, 2013;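 active = activation above a cutoff set at the mean of all screened compounds plus 3 SD, cut at about 10% in these data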;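 also: 0% = DMSO wells and 100% = sodium butyrate wells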
hcDAF-12 act: H. contortus DAF-12 nuclear receptor activators, primary screen, cell-based, luminescence, HEK293, lit1-tk-luc reporter; HEK293 hcDAF-12 lit1-tk-luc reporter; 0% DMSO, 100% Δ7-dafachronic acid; 370,000 compounds, 1.4% hits; activation, % at 6.8 µM;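 active = activation above the mean of all tested compounds plus 3 SD, cut at about 5.5% in these data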;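 also: 100% = response to 3 µM Δ7-dafachronic acid high control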
* = called active by the depositor; . = no result given.

SMILES	DAX1 inh-1	DAX1 inh-2	ssDAF-12 act	hgDAF12 agonist	hcDAF-12 act
Cc1ccc2oc(C(=O)NC3CCS(=O)(=O)C3)c(C)c2c1 (stereo not drawn)	1	2	0	1	0
COc1cccc(/C=N/n2c(SC)nnc2-c2ccccc2)c1O	4.6*	-1	-1	-1	1
CCCn1c(N)c(N(CCOC)C(=O)c2ccc([N+](=O)[O-])c(C)c2)c(=O)[nH]c1=O	0	0	0	1	0
O=C(NCCc1ccccc1)Nc1ccc(Cl)cc1	2	3	1	13*	4
Cc1cc(C)cc(NC(=O)c2ccccc2CC[N+](=O)[O-])c1	-1	0	-1	-1	-1
CC/C(=N/NC(=O)c1ccc(Br)o1)c1ccc(Cl)cc1	1	1	-1	12*	2
NC(=O)C[n+]1cccc2ccccc21	0	0	-1	-1	5
Cc1occc1-c1nnc(SCC(=O)NCCc2ccccc2)o1	1	0	0	4	-2
O=C1c2ccccc2C(=O)N1Cc1ccco1	1	0	-1	-3	-1
N=C1SC(c2ccccc2)C(=O)N1c1ncc(Cc2ccccc2)s1 (stereo not drawn)	1	1	-1	13*	4
O=C(CCCCC(=O)Nc1c(I)cc(I)c(C(=O)O)c1I)Nc1c(I)cc(I)c(C(=O)O)c1I	-1	0	1.9*	-2	0
Cc1ccc(NC(=O)Nc2ccc3c(c2)nnn3C)cc1C	5.3*	1	-1	2	1
CCN(CC)S(=O)(=O)c1ccc(NC(=O)C2CC(=O)N(c3ccc4c(c3)OCCO4)C2)cc1 (stereo not drawn)	-1	-2	-2	-5	-3
O=C(OC12CCCN(C1)/C(=C/c1ccc(Cl)cc1)C2)c1ccc(F)cc1 (stereo not drawn)	.	0	-1	-3	3
CCN1CCN(CC(=O)c2c[nH]c3ccccc23)CC1	0	1	1	-2	5.6*
CC(C)(C)NC(=O)C[C@H]1C[C@H](C(=O)N2CCOCC2)[C@@]2(CCC3CCCC3)c3[nH]c4cc(-c5ccco5)ccc4c3CCN2C1=O	-1	.	.	.	.
COc1ccc(OC)c(/C=C2\SC(N3CCCC(C)C3)=NC2=O)c1 (stereo not drawn)	-1	-1	-2	0	0
COc1ccccc1C(=O)NNC(=O)c1ccc(O)cc1	2	2	0	7	5
CCC(=NCCc1ccc(OC)c(OC)c1)c1ccccc1O	6.1*	-1	0	2	0
O=C(c1ccc(CSc2nc3ccncc3[nH]2)cc1)N1CCCCCC1	-4	1	0	13*	4
COc1cc([N+](=O)[O-])cc(/C=N/NC(=O)Cn2nccc2C)c1O	6.0*	-1	-1	-2	-1
O=C(Cc1ccccc1)Nc1ccc(SC(F)F)cc1	4.3*	1	-1	6	2
CCCCOC(=O)Nc1ccc(N2CCOCC2)cc1	3	1	-1	6	2
CN(C)c1ccc(-c2nc3cc(N)ccc3o2)cc1	-5	1	1	11*	5.8*
O=C(Nc1ccc2c(c1)Cc1ccccc1-2)NC1CCCCN(Cc2cccc(Cl)c2)C1=O (stereo not drawn)	.	1	-1	8	-1
SMILES	DAX1 inh-1	DAX1 inh-2	ssDAF-12 act	hgDAF12 agonist	hcDAF-12 act
CC1(C)C2CCC1(C(=O)O)c1nc3ccccc3nc12 (stereo not drawn)	4.8*	0	-1	0	-2
Cc1cc(C)cc(NC(=O)c2sc3nc4n(c(=O)c3c2C)CCC4)c1	1	-1	-1	0	-1
CN(C)CCCNc1cc(-c2ccccc2)nc2cc(-c3cccc(F)c3)nn12	1	0	0	2	0
Cc1cc(C(N)=O)c2ccccc2n1	-1	-1	-1	0	-2
CC(OC(=O)CCC(=O)c1cccs1)C(=O)Nc1ccccc1[N+](=O)[O-] (stereo not drawn)	1	0	-1	-1	1
O=C(Nc1ccc2[nH]c(=O)[nH]c2c1)Nc1ccc(F)cc1F	0	0	-2	-2	-2
O=C(CSc1nnc(COc2ccccc2)n1-c1ccccc1)Nc1ccc2c(c1)OCO2	.	-2	-1	1	-1
CC(=O)Nc1nc(-c2ccc3c(c2)OCO3)cs1	1	2	0	12*	3
CC(=O)Nc1ccc(C(=O)COC(=O)c2c(C)noc2C)c(F)c1	-1	1	-2	1	-1
O=C(Nc1ccccc1)N(O)c1ccc(Cl)cc1	1	0	1.6*	5	4
O=C(O)CCCNS(=O)(=O)c1ccc2c(c1)OCCCO2	1	0	-1	2	0
C/C(=N\NC(=O)c1c(Cl)cnn1C)c1ccc(NC(=O)c2ccc(Br)o2)cc1	0	6.3*	0	8	1
Cn1cc(C(=O)N/N=C/C2=C(N3CCOCC3)C(=C/c3ccc([N+](=O)[O-])cc3)/CC2)ccc1=O	-1	0	-1	12*	0
Fc1ccc(-c2nnc(Cc3ccc(Cl)cc3)o2)cc1	2	1	-1	12*	-1
COCCCn1c(SCC(=O)Nc2ccc(C(C)=O)cc2)nc2ccccc2c1=O	3	-1	-1	11*	0
COC(=O)c1ccccc1S(=O)(=O)N1CCC(C(=O)NCC2CCCO2)CC1 (stereo not drawn)	4.3*	1	0	0	-1
CCC(=O)Nc1cccc(NC(=S)NC(=O)c2ccccc2)c1	-1	1	-1	13*	3
CCOC(=O)Cc1nc(N2CCN(C(=O)C3CCCO3)CC2)c2c(C)c(C(=O)OCC)sc2n1 (stereo not drawn)	.	0	0	-1	-2
CCOc1ccc(NC(=O)CN2CCc3ccccc3C2)cc1	3	-1	-1	3	2
C/C(=N\NC(=O)c1ccccn1)c1ccc(Cl)cc1	.	3	0	9	5
CN(C)c1ccc(P(=O)(Nc2ccccc2)N2CCOCC2)c(NC(=O)c2cccs2)c1 (stereo not drawn)	0	0	1	3	4
Cc1ccc(CCNC(=O)C2CC(c3ccccc3[N+](=O)[O-])=NO2)cc1 (stereo not drawn)	1	0	0	2	2
CC(=O)CC[C@H]1CC[C@]2(CCCN(S(=O)(=O)C3CCCCC3)C2)O1	.	-1	-1	-3	0
